From PubChem BioAssay (NCI) come the findings set out here.

This is part of a sample that, as a whole, favours compounds with a hit. Of some 79,000 tested, about 15% had one in any assay. A number with no mark means an inactive call. Active and inactive are the calls of the source. Cut-off read from the data, not from the text of the source: active = growth inhibition above about 70%; inactive = the rest.

Assay [1] is described as follows: NCI Yeast Anticancer Drug Screen. Data for the rad50 strain (AID 155).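 Note: 0% = growth of vehicle-only cultures of the same strain.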 Particulars: S. cerevisiae rad50 strain growth inhibition, hits give high values. The procedure, abridged: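 Compounds were tested on a yeast strain with an engineered DNA damage repair alteration; the reported value is growth inhibition normalised to vehicle treatment.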
Assay [2] in a line: NCI Yeast Anticancer Drug Screen. Data for the mec2-1 strain (AID 157). Particulars: S. cerevisiae mec2-1 strain, hits give high values. In outline:
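Each compound was tested on mec2-1 yeast, a strain altered in DNA damage repair or cell cycle control. Growth inhibition is reported relative to vehicle.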

Assay [3] is described as follows: NCI Yeast Anticancer Drug Screen. Data for the sgs1 mgt1 strain (AID 161).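 Note: 0% = growth of cultures given vehicle only.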 Particulars: S. cerevisiae sgs1 mgt1 strain, hits give high values. The procedure, abridged:
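Test agents were incubated with a DNA-repair-mutant yeast strain. Growth was then read and compared against vehicle-treated controls.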

Assay [4] is described as follows: NCI Yeast Anticancer Drug Screen. Data for the cln2 rad14 strain (AID 165).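 Note: 0% = growth equal to vehicle treated cultures.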 Particulars: S. cerevisiae cln2 rad14 strain, hits give high values. In outline:
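Test compounds were added to cln2 rad14 yeast cultures; inhibition of growth was then determined by comparison with vehicle treatment.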

Assay [5] in a line: NCI Yeast Anticancer Drug Screen. Data for the bub3 strain (AID 167). Particulars: S. cerevisiae bub3 mutant strain, hits give high values. In outline: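 Growth of a checkpoint-deficient yeast mutant is measured after compound exposure. Values represent inhibition relative to vehicle.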
Assay [6] can be described thus: NCI Yeast Anticancer Drug Screen. Data for the mlh1 rad18 strain (AID 175). The following applies: S. cerevisiae mlh1 rad18 strain growth inhibition, hits give high values. The procedure, abridged:
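Inhibition values reflect reduced growth of mutant yeast versus vehicle-treated controls following compound exposure; the mutations affect DNA damage repair.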

[7] abbreviates: at 5.0 µM (retest, dose inferred, filed as 0.5).
Setting [8] is: at 50.0 µM (retest, dose inferred, filed as 5.0).

Take `CO[C@@]12[C@@H]3N[C@@H]3CN1C1=C(C(=O)C(N(C)c3ccc(O)cc3)=C(C)C1=O)[C@@H]2COC(N)=O`: the growth inhibition in assay [1] (setting [7]) is 21%; in assay [1] (setting [8]), 64%; in assay [1] (at 50.0 µM), 81.9% (active); in assay [2] (setting [7]), 24%; in assay [2] (setting [8]) it was 70% (active); in assay [2] (at 50.0 µM), 76% (active). Moreover, the growth inhibition in assay [3] (setting [7]) is -7%; in assay [3] (setting [8]), 44%; in assay [3] (at 50.0 µM) it was 68.4%; in assay [4] (setting [7]), 1%; in assay [4] (setting [8]), 62%; in assay [4] (at 50.0 µM), 65%. In addition, the growth inhibition in assay [5] (setting [7]) was -5%; in assay [5] (setting [8]), 30%; in assay [5] (at 50.0 µM) it was 53.2%; in assay [6] (setting [7]), 33%; in assay [6] (setting [8]) it was 96% (active); in assay [6] (at 50.0 µM), 83.2% (active).

With `O=[N+]([O-])/C=C\c1ccc2c(c1)OCO2`, the growth inhibition in assay [1] (setting [7]) was 99% (active); in assay [1] (setting [8]), 100% (active); in assay [1] (at 50.0 µM) it was 99.3% (active); in assay [2] (setting [7]) it was 100% (active); in assay [2] (setting [8]), 100% (active); in assay [2] (at 50.0 µM) it was 99.5% (active). The growth inhibition in assay [3] (setting [7]) was 99% (active); in assay [3] (setting [8]), 99% (active); in assay [3] (at 50.0 µM) it was 99.5% (active); in assay [4] (setting [7]), 100% (active); in assay [4] (setting [8]) it was 99% (active); in assay [4] (at 50.0 µM) it was 98.8% (active). Also, the growth inhibition in assay [5] (setting [7]) was 100% (active); in assay [5] (setting [8]) it was 94% (active); in assay [5] (at 50.0 µM) it was 99% (active); in assay [6] (setting [7]) it was 100% (active); in assay [6] (setting [8]), 100% (active); in assay [6] (at 50.0 µM) it was 99.5% (active).

As for `C#CC[As+](c1ccccc1)(c1ccccc1)c1ccccc1`, the growth inhibition in assay [1] (setting [7]) is 31%; in assay [1] (setting [8]), 98% (active); in assay [1] (at 50.0 µM), 88.4% (active); in assay [2] (setting [7]) it was 29%; in assay [2] (setting [8]), 99% (active); in assay [2] (at 50.0 µM) it was 91.8% (active). In addition, the growth inhibition in assay [3] (setting [7]) is 45%; in assay [3] (setting [8]) it was 100% (active); in assay [3] (at 50.0 µM), 92.5% (active); in assay [4] (setting [7]), 37%; in assay [4] (setting [8]), 95% (active); in assay [4] (at 50.0 µM) it was 88.8% (active). Also, the growth inhibition in assay [5] (setting [7]) was 34%; in assay [5] (setting [8]), 99% (active); in assay [5] (at 50.0 µM) it was 91.2% (active); in assay [6] (setting [7]) it was 45%; in assay [6] (setting [8]), 98% (active); in assay [6] (at 50.0 µM) it was 88.9% (active).

Take `C/C(=N/NC(N)=S)c1ccc(Cl)cc1`: the growth inhibition in assay [1] (setting [7]) is 9%; in assay [1] (setting [8]), 94% (active); in assay [1] (at 50.0 µM), 96.5% (active); in assay [2] (setting [7]), -17%; in assay [2] (setting [8]), 89% (active); in assay [2] (at 50.0 µM) it was 97.1% (active). Besides, the growth inhibition in assay [3] (setting [7]) was 5%; in assay [3] (setting [8]), 93% (active); in assay [3] (at 50.0 µM), 94% (active); in assay [4] (setting [7]) it was -10%; in assay [4] (setting [8]) it was 92% (active); in assay [4] (at 50.0 µM), 92.5% (active). Moreover, the growth inhibition is 41% in assay [5] (setting [7]); 94% (active) in assay [5] (setting [8]); 95.3% (active) in assay [5] (at 50.0 µM); 8% in assay [6] (setting [7]); 96% (active) in assay [6] (setting [8]); 97.2% (active) in assay [6] (at 50.0 µM).

Turning to `O=C(O)C(O)(c1ccc(-c2ccccc2)cc1)c1ccc(-c2ccccc2)cc1`, the growth inhibition in assay [1] (setting [7]) was 16%; in assay [1] (setting [8]) it was 91% (active); in assay [1] (at 50.0 µM) it was 96.4% (active); in assay [2] (setting [7]), 13%; in assay [2] (setting [8]) it was 93% (active); in assay [2] (at 50.0 µM), 97% (active). Also, the growth inhibition in assay [3] (setting [7]) was 0%; in assay [3] (setting [8]), 95% (active); in assay [3] (at 50.0 µM) it was 96.2% (active); in assay [4] (setting [7]), 5%; in assay [4] (setting [8]), 93% (active); in assay [4] (at 50.0 µM), 95% (active). Moreover, the growth inhibition is 1% in assay [6] (setting [7]), 96% (active) in assay [6] (setting [8]) and 96.8% (active) in assay [6] (at 50.0 µM).

Regarding `S=C=[N][Sn]([N]=C=S)([c]1ccccc1)[c]1ccccc1.c1ccc2nc(-c3ccc4ccccc4n3)ccc2c1`, the growth inhibition in assay [1] (setting [7]) was 72% (active); in assay [1] (setting [8]) it was 98% (active); in assay [1] (at 50.0 µM) it was 89.3% (active); in assay [2] (setting [7]), 65%; in assay [2] (setting [8]) it was 99% (active); in assay [2] (at 50.0 µM), 91.2% (active). Also, the growth inhibition in assay [3] (setting [7]) is 84% (active); in assay [3] (setting [8]) it was 99% (active); in assay [3] (at 50.0 µM), 91.5% (active); in assay [4] (setting [7]), 51%; in assay [4] (setting [8]) it was 99% (active); in assay [4] (at 50.0 µM), 90.8% (active). The growth inhibition was 85% (active) in assay [5] (setting [7]); 99% (active) in assay [5] (setting [8]); 90% (active) in assay [5] (at 50.0 µM); 77% (active) in assay [6] (setting [7]); 98% (active) in assay [6] (setting [8]); 77.5% (active) in assay [6] (at 50.0 µM).

For `O=C1c2ccccc2CCC1Br` (configuration not stated), the growth inhibition in assay [1] (setting [7]) was -20%; in assay [1] (setting [8]), 99% (active); in assay [1] (at 50.0 µM), 99% (active); in assay [2] (setting [7]), 11%; in assay [2] (setting [8]) it was 99% (active); in assay [2] (at 50.0 µM), 99.1% (active). The growth inhibition in assay [3] (setting [7]) was -3%; in assay [3] (setting [8]), 98% (active); in assay [3] (at 50.0 µM), 99.2% (active); in assay [4] (setting [7]) it was -18%; in assay [4] (setting [8]), 99% (active); in assay [4] (at 50.0 µM), 98.6% (active). Further, the growth inhibition was -27% in assay [5] (setting [7]); 99% (active) in assay [5] (setting [8]); 98.7% (active) in assay [5] (at 50.0 µM); -13% in assay [6] (setting [7]); 99% (active) in assay [6] (setting [8]); 99% (active) in assay [6] (at 50.0 µM).

For `C[AsH](C)CC[AsH](C)C.C[AsH](C)CC[AsH](C)C.C[AsH](C)CC[AsH](C)C.[Ni]`, the growth inhibition is 79% (active) in assay [1] (setting [7]); 98% (active) in assay [1] (setting [8]); 96.9% (active) in assay [1] (at 50.0 µM); 51% in assay [2] (setting [7]); 99% (active) in assay [2] (setting [8]); 95% (active) in assay [2] (at 50.0 µM). Further, the growth inhibition in assay [3] (setting [7]) was 93% (active); in assay [3] (setting [8]), 99% (active); in assay [3] (at 50.0 µM), 96.7% (active); in assay [4] (setting [7]), 74% (active); in assay [4] (setting [8]) it was 97% (active); in assay [4] (at 50.0 µM) it was 93.5% (active). Also, the growth inhibition is 68% in assay [5] (setting [7]); 99% (active) in assay [5] (setting [8]); 96.5% (active) in assay [5] (at 50.0 µM); 56% in assay [6] (setting [7]); 99% (active) in assay [6] (setting [8]); 96.5% (active) in assay [6] (at 50.0 µM).

As to `[Cl][Pt+2][Cl].[NH-]c1ccc([N+](=O)[O-])cc1[NH-]`, the growth inhibition was 40% in assay [1] (setting [7]); 73% (active) in assay [1] (setting [8]); 63.8% in assay [1] (at 50.0 µM); 27% in assay [2] (setting [7]); 62% in assay [2] (setting [8]); 75.7% (active) in assay [2] (at 50.0 µM). Also, the growth inhibition is 100% (active) in assay [3] (setting [7]); 94% (active) in assay [3] (setting [8]); 75.5% (active) in assay [3] (at 50.0 µM); 99% (active) in assay [4] (setting [7]); 94% (active) in assay [4] (setting [8]); 54.6% in assay [4] (at 50.0 µM). The growth inhibition is 100% (active) in assay [5] (setting [7]); 95% (active) in assay [5] (setting [8]); 68.3% in assay [5] (at 50.0 µM); 58% in assay [6] (setting [7]); 79% (active) in assay [6] (setting [8]); 70.5% (active) in assay [6] (at 50.0 µM).

As to `[Cl][Sn]([CH2]c1ccccc1)([CH2]c1ccccc1)[CH2]c1ccccc1`, the growth inhibition was 99% (active) in assay [1] (setting [7]); 98% (active) in assay [1] (setting [8]); 99% (active) in assay [1] (at 50.0 µM); 100% (active) in assay [2] (setting [7]); 99% (active) in assay [2] (setting [8]); 99.2% (active) in assay [2] (at 50.0 µM). Moreover, the growth inhibition in assay [3] (setting [7]) was 100% (active); in assay [3] (setting [8]), 99% (active); in assay [3] (at 50.0 µM), 99.3% (active); in assay [4] (setting [7]), 99% (active); in assay [4] (setting [8]) it was 98% (active); in assay [4] (at 50.0 µM) it was 98.7% (active). Moreover, the growth inhibition in assay [5] (setting [7]) is 99% (active); in assay [5] (setting [8]), 99% (active); in assay [5] (at 50.0 µM) it was 98.5% (active); in assay [6] (setting [7]), 99% (active); in assay [6] (setting [8]), 99% (active); in assay [6] (at 50.0 µM), 99% (active).
